The whole screen tested about 5,500 compounds, of which about 2,000 (36%) were called active. Another 18% or so got no clear call; they are omitted. Cut-off read from the data, not from the text of the source: active = normalized growth mostly below about 0.91 (no sharp cut-off); inconclusive = no clear call, values can overlap the other calls; inactive = mostly above about 0.92. Some of the results follow.
Test: chemical genetic growth profiling, strain panel (AID 1159580);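 note: tested at 20 µM; growth read once vehicle control cultures reached saturation at 30 °C; 1 = growth at the plate median or of vehicle wells; lower values mean less growth of the strain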
Details: S. cerevisiae deletion strains, growth OD

Measured: normalized growth

CC(=O)OCCCCN1C(=O)c2ccccc2C1=O
inactive: locus YAL013W, strain DEP1, stronger effect = lower value 0.995 | locus YBR229C, strain ROT2, stronger effect = lower value 1 | locus YCL061C, strain MRC1, stronger effect = lower value 0.986 | locus YDL101C, strain DUN1, stronger effect = lower value 1.04 | locus YDL134C, strain PPH21, stronger effect = lower value 1 | locus YDR150W, strain NUM1, stronger effect = lower value 0.988 | locus YEL061C, strain CIN8, stronger effect = lower value 0.995 | locus YGR078C, strain PAC10, stronger effect = lower value 1.01 | locus YHR030C, strain SLT2, stronger effect = lower value 0.943 | locus YHR087W, strain rtc3, stronger effect = lower value 1.01 | locus YJL187C, strain SWE1, stronger effect = lower value 1 | locus YJR043C, strain POL32, stronger effect = lower value 0.997 | locus YJR075W, strain HOC1, stronger effect = lower value 0.977 | locus YKL190W, strain CNB1, stronger effect = lower value 0.999 | locus YLR039C, strain RIC1, stronger effect = lower value 1.02 | locus YLR058C, strain SHM2 (second series), stronger effect = lower value 0.994 | locus YLR085C, strain ARP6, stronger effect = lower value 0.967 | locus YLR262C, strain YPT6, stronger effect = lower value 1.02 | locus YML094W, strain GIM5, stronger effect = lower value 1.05 | locus YMR219W, strain ESC1, stronger effect = lower value 1 | locus YMR263W, strain SAP30, stronger effect = lower value 0.996 | locus YNL153C, strain GIM3, stronger effect = lower value 1.02 | locus YNL298W, strain CLA4 (second series), stronger effect = lower value 0.983 | locus YNL322C, strain KRE1, stronger effect = lower value 1 | locus YNR030W, strain Alg12, stronger effect = lower value 0.995 | locus YOL006C, strain TOP1, stronger effect = lower value 0.993 | locus YPL055C, strain LGE1, stronger effect = lower value 1 | locus YPL241C, strain CIN2, stronger effect = lower value 1.05 | locus YPR135W, strain CTF4, stronger effect = lower value 0.975

— PubChem BioAssay AID1159580 (chemical genetic matrix, 2015)
